# In PubChem BioAssay:
# Unmarked numbers belong to inactive results. For some of these results: Measured potencies and affinities stand elsewhere. Active and inactive are the calls of the source. Unless noted, the rule behind the calls is not given here.
# Key:
# [1] = antimalarial activity against Dd2 strain (AID 2302;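 active = growth inhibition above 50% at the single 2 µM test dose, taken to imply half-maximal potency below 2 µM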;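 note: 0% = DMSO untreated growth and 100% = chloroquine plus artemisinin killed control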); conditions: P. falciparum Dd2 in RBCs, LDH growth readout, 72 h; at 2 µM; stronger effect = higher value
# [2] = HepG2 cytotoxicity, primary screen, cytotoxicity control for P. falciparum antimalarial project, cell-based, ATP luminescence (AID 2303;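 active = inhibition above 50%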;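 note: 0% = DMSO wells and 100% = digitonin-killed cells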); conditions: HepG2 viability, 24-48 h, at 10 µM, stronger effect = higher value
# [3] = biological target: L-lactate dehydrogenase (Plasmodium falciparum (isolate CDC / Honduras)) (UniProt Q27743); experiment: PfLDH activity inhibition – cell lysate, 3D7 strain, counter-screen for P. falciparum growth inhibition project (AID 2304);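 note: 0% = vehicle and 100% = reference inhibitor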; conditions: P. falciparum 3D7 crude extract, LDH APAD/NBT absorbance; at 2 µM; stronger effect = higher value
# [4] = inhibition of 3D7 malaria parasite growth – strain 3D7 (AID 2306);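 note: 0% = DMSO wells and 100% = chloroquine plus artemisinin control wells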; conditions: P. falciparum 3D7 erythrocytic growth, LDH absorbance, 72 h; at 2 µM; stronger effect = higher value
# [5] = biological target: Calcium-dependent protein kinase 1 (Plasmodium falciparum (isolate 3D7)) (UniProt P62344); experiment: PfCDPK1 kinase inhibitors, biochemical, TCAMS library (AID 1159585; cut-off not given, nearly all actives have IC50 up to about 0.98 µM;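 note: inhibitors leave more ATP so luminescence rises with inhibition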); conditions: recombinant PfCDPK1, Kinase-Glo ATP depletion luminescence
# [6] = biological target: Plasmodium falciparum protein kinase 6 (PK6, PF3D7_1337100) (UniProt Q8IDW1); experiment: PfPK6 kinase inhibitors, biochemical, TCAMS library (AID 1159586); conditions: recombinant PfPK6, Kinase-Glo ATP depletion luminescence
# [7] = biological target: Protein kinase 7 (PK7), Plasmodium falciparum 3D7 (PF3D7_0213400) (UniProt Q7YTF7); experiment: inhibition of Plasmodium PK7 catalytic activity – biochemical, TCAMS antimalarial set, Kinase-Glo luminescence (AID 1159587); conditions: recombinant PfPK7, Kinase-Glo ATP depletion luminescence
# [8] = biological target: Calcium-dependent protein kinase 4 (Plasmodium falciparum (isolate 3D7)) (UniProt Q8IBS5); experiment: PfCDPK4 kinase inhibitors, biochemical, TCAMS library (AID 1159588; cut-off not given, nearly all actives have IC50 up to about 0.91 µM); conditions: recombinant PfCDPK4, Kinase-Glo ATP depletion luminescence
# Chain of Calcium-dependent protein kinase 4 (Plasmodium falciparum (isolate 3D7)) (Q8IBS5 whole entry, looked up): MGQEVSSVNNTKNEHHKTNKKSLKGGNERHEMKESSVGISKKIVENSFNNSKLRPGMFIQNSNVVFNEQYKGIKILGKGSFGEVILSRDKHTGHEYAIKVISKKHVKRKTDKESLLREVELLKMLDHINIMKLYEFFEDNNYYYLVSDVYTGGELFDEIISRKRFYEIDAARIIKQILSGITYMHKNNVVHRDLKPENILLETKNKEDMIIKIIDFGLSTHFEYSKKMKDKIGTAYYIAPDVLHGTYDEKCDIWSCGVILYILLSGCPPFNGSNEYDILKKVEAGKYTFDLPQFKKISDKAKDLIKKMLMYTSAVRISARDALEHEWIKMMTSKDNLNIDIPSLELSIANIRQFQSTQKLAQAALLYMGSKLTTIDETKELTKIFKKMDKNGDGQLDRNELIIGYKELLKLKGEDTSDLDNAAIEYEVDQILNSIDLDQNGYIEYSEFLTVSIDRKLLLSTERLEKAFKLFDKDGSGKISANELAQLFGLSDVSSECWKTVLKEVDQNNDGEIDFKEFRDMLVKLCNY
# Chain of Plasmodium falciparum protein kinase 6 (PK6, PF3D7_1337100) (Q8IDW1 1-305): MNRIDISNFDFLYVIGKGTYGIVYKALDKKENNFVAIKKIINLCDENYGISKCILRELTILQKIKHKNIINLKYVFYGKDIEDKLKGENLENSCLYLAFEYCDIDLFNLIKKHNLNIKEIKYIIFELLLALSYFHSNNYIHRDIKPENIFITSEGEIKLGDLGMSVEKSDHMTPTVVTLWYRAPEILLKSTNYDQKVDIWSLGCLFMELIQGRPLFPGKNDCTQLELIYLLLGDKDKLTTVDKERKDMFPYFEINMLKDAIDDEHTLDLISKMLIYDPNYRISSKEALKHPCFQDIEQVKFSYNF
# Chain of Protein kinase 7 (PK7), Plasmodium falciparum 3D7 (PF3D7_0213400) (Q7YTF7 1-343): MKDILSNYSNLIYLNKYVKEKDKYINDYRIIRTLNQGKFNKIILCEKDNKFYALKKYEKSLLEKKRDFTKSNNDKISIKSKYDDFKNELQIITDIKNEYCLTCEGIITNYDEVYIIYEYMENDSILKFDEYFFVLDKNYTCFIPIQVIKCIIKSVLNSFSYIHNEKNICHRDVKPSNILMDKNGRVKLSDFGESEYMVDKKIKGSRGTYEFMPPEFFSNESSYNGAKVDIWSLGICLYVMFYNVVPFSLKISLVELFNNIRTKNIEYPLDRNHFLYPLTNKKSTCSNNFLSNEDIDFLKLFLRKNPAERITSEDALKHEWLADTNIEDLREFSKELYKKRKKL
# Chain of Calcium-dependent protein kinase 1 (Plasmodium falciparum (isolate 3D7)) (P62344 whole entry, looked up): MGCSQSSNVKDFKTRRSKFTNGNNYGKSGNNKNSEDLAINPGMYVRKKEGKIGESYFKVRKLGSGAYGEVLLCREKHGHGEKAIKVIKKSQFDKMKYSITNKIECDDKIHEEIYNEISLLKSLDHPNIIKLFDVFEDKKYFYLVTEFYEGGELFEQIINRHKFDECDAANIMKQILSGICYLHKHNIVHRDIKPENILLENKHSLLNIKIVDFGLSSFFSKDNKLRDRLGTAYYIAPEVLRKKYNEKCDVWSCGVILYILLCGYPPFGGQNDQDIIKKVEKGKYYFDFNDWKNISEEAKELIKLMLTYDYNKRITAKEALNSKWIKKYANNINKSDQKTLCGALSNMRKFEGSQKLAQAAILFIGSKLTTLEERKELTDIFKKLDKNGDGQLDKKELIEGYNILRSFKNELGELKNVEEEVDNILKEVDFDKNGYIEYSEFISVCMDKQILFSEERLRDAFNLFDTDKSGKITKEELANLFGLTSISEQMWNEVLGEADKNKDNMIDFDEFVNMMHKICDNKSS
# Chain of L-lactate dehydrogenase (Plasmodium falciparum (isolate CDC / Honduras)) (Q27743 whole entry, looked up): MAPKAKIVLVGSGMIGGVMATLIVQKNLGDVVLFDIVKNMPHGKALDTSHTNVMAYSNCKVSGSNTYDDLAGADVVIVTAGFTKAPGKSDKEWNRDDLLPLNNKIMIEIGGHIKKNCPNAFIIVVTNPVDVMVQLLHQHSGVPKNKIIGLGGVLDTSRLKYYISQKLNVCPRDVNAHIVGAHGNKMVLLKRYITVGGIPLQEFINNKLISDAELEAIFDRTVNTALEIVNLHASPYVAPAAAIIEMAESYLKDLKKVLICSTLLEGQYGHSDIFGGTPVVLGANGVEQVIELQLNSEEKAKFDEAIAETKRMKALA
Compound,growth inhibition [1],inhibition [2],inhibition [3],growth inhibition [4],outcome [5],outcome [6],outcome [7],outcome [8]
CS(=O)(=O)c1ccc(CNCc2ccc(-c3ccc(-c4nc5ccc(F)cc5[nH]4)s3)cc2)cc1,97% (active),22%,0%,102% (active),inactive,inactive,inactive,inactive
CCCCCNc1nc2nc(N)nc(N)c2nc1-c1ccccc1,-4%,9%,-2%,91% (active),inactive,inactive,inactive,inactive
CCCC(=O)NC(c1ccc(C(C)C)cc1)c1ccc2cccnc2c1O (stereo not drawn),37%,50% (active),0%,90% (active),inactive,inactive,inactive,inactive
COc1ccc2nccc([C@@H](O)CN3CCC(NCc4cc5ccccc5[nH]c4=O)CC3)c2c1,-3%,-6%,3%,97% (active),inactive,inactive,inactive,inactive
CCOc1ccc2nc(C)cc(NN=Cc3ccccc3[N+](=O)[O-])c2c1,99% (active),91% (active),-5%,101% (active),inactive,inactive,inactive,inactive
CCC(C)NCCC(c1ccccc1)c1ccccc1O (stereo not drawn),74% (active),4%,4%,97% (active),inactive,inactive,inactive,inactive
Cn1cc(C2CCN(CCCCCNC(=O)/C=C/c3ccc(Cl)c(Cl)c3)CC2)c2cc(O)ccc21,-2%,11%,-2%,94% (active),inactive,inactive,inactive,inactive
Cc1cc2nc(-c3ccc(C(=O)NCc4cccc(C(F)(F)F)c4)cc3)[nH]c2cc1C,34%,4%,-9%,98% (active),inactive,inactive,inactive,inactive
CCCCN=C(N)c1ccc(OCCCCCOc2ccc(C(N)=NCCCC)cc2)cc1,99% (active),19%,-4%,99% (active),inactive,inactive,inactive,inactive
CCCn1cnc2cc(C(=O)Nc3ccc(-c4cccc(CN(C)C)c4)cc3)ccc2c1=O,6%,26%,-6%,95% (active),inactive,inactive,inactive,inactive
Cc1cc(NC(=O)Nc2ccc(Cl)cc2F)c2ccccc2n1,71% (active),10%,2%,100% (active),inactive,inactive,inactive,inactive
Cc1ccc(O)cc1Nc1ccnc2ccc(-c3csc(CNCCN4CCOCC4)n3)cc12,97% (active),-24%,-2%,101% (active),inactive,inactive,inactive,inactive
Cc1ccc(F)c(OCC2CCCN(c3ccc(C(=O)NC4CC4)cn3)C2)c1 (stereo not drawn),94% (active),3%,-3%,96% (active),inactive,inactive,inactive,inactive
COc1ccc2nccc([C@@H](O)CN3CCC(NC(=O)c4ccc(Cl)c(Cl)c4)CC3)c2c1,57% (active),21%,-5%,96% (active),inactive,inactive,inactive,inactive
COc1ccc(CNC2Cc3ccccc3C2)cc1-c1ccc(S(=O)(=O)NCc2ccccc2)s1,25%,22%,4%,97% (active),inactive,inactive,inactive,inactive
Nc1nc(N)c2c(ccc3c2ccn3Cc2cc3c(cc2Cl)OCO3)n1,94% (active),58% (active),-5%,95% (active),inactive,inactive,inactive,inactive
CCN(CC)CCCC(C)Nc1ccnc2ccc(OC)cc12 (stereo not drawn),-3%,7%,-2%,102% (active),inactive,inactive,inactive,inactive
C[C@H](NCCC1CCC(NC(=O)N[C@H](C)C(O)(c2ccccc2)c2ccccc2)CC1)c1cccc2ccccc12 (stereo partly drawn),58% (active),43%,-2%,86% (active),inactive,inactive,inactive,inactive
O=C(Nc1ccc(-c2cccc(-c3nc4ccc(C(F)(F)F)cc4[nH]3)c2)cc1)Nc1ccc(F)c(F)c1F,85% (active),58% (active),1%,99% (active),inactive,inactive,inactive,inactive
CC(=NN=C(N)N)c1ccc2c(c1)Cc1ccccc1-2,10%,44%,5%,101% (active),inactive,inactive,inactive,inactive
Cc1cc(-c2ccc3c(c2)CCN(CCCOc2ccc4c(c2)CCN4C(=O)/C=C/c2ccccc2Cl)CC3)no1,50% (active),52% (active),1%,88% (active),inactive,inactive,inactive,inactive

Compound,growth inhibition [1],inhibition [2],inhibition [3],growth inhibition [4],outcome [5],outcome [6],outcome [7],outcome [8]
O=C(c1ccc(Cl)cc1)C1CCN(CCCOc2ccc3c(c2)CCNCC3)CC1,23%,78% (active),-2%,93% (active),inactive,inactive,inactive,inactive
COc1ccc(C2CC(c3cccs3)=NN2C(=O)CNc2ccccc2F)cc1OC (stereo not drawn),45%,11%,2%,87% (active),inactive,inactive,inactive,inactive
CC(=O)Nc1cccc(C(=O)Nc2ccc(-c3cccc(-c4nc5ccc(C(F)(F)F)cc5[nH]4)c3)cc2)c1,85% (active),81% (active),2%,101% (active),inactive,inactive,inactive,inactive
O=C(Nc1ccc(CN2CCN(S(=O)(=O)c3cccc(Cl)c3)CC2)cc1)c1cccs1,41%,9%,0%,84% (active),inactive,inactive,inactive,inactive
Cc1cc(NC(=O)Nc2ccc(C(C)(C)C)cc2)c2ccccc2n1,57% (active),-3%,5%,101% (active),inactive,inactive,inactive,inactive
CC(C)Cc1c(O)nc(SCCN2CCOCC2)[nH]c1=O,-5%,19%,1%,88% (active),inactive,inactive,inactive,inactive
OC(CNCCc1ccccc1)Cn1c2ccc(Cl)cc2c2cc(Cl)ccc21 (stereo not drawn),96% (active),53% (active),8%,98% (active),inactive,inactive,inactive,inactive
O=C(Nc1cccc(-c2ccc(CN3CCC(O)CC3)cc2)c1)c1ccc(Cl)cc1,8%,46%,4%,95% (active),inactive,inactive,inactive,inactive
CCc1ccccc1N1CCN(CCCC(=O)c2ccc(NC(=O)c3ccc(Cl)cc3)cc2)CC1,4%,17%,7%,90% (active),inactive,inactive,inactive,inactive
COc1csc2cc(Br)ccc12,-5%,6%,-3%,101% (active),inactive,inactive,inactive,inactive
CCCN(Cc1nnc(-c2ccco2)o1)C(=O)C1CCN(c2ncc(C(F)(F)F)cc2Cl)CC1,92% (active),19%,-6%,98% (active),inactive,inactive,inactive,inactive
N=C(N)c1ccc(NC(=O)c2cc(Sc3ccc(O)c(C(=O)Nc4ccc(C(=N)N)cc4)c3)ccc2O)cc1,87% (active),11%,2%,93% (active),inactive,inactive,inactive,inactive
CN(CCCc1c[nH]c2ccccc12)CC1CCN(C(=O)/C=C/c2ccc(Cl)c(Cl)c2)CC1,25%,37%,-1%,99% (active),inactive,inactive,inactive,inactive
Cc1cc(N2CCOCC2)nc2ccc(NC(=O)c3ccc(Cl)c([N+](=O)[O-])c3)cc12,15%,12%,3%,98% (active),inactive,inactive,inactive,inactive
CN1CCC(C(=O)Nc2cccc(-c3ccc(-c4nc5ccc(F)cc5[nH]4)cc3)c2)CC1,51% (active),12%,3%,100% (active),inactive,inactive,inactive,inactive
Fc1cc(Cl)ccc1Nc1ccnc2cc(I)ccc12,10%,11%,-1%,90% (active),inactive,inactive,inactive,inactive
Cc1cccn2c(=O)c3cc(C(=O)NCCN4CCOCC4)c(=N)n(CCc4ccccc4)c3nc12,85% (active),13%,1%,100% (active),inactive,inactive,inactive,inactive
Oc1ccc(Nc2ccnc3cc(Cl)ccc23)cc1,97% (active),0%,0%,100% (active),inactive,inactive,inactive,inactive
CN(C)c1nc2cc(-n3cnc4cc(-c5ccc(Cl)cc5)sc4c3=O)ccc2n1CCCN1CCCC1,73% (active),99% (active),2%,97% (active),inactive,inactive,inactive,inactive
CC(C)(C)N1CCC(N(Cc2ccc(-c3ccc(C(F)(F)F)cc3)cc2)C(=O)Cn2c(CCc3cccc(F)c3F)nc(=O)c3cccnc32)CC1,53% (active),94% (active),3%,100% (active),inactive,inactive,inactive,inactive
